HIV TAR-Tat – HIV-1 TAR-Tat binding disruption. z-score (no concentration beside the values). AID 1259389. actives 0.6% (n = 100,000). HIV-1 TAR RNA, Tat peptide displacement FRET; hits give high values; active = z-score of 3 or more in at least 2 runs
CDC25B CDK2 inh – human CDC25B-CDK2/CyclinA binding inhibition; P30305+P24941; HTRF CDC25B-CDK2/CyclinA binding, anti-His/anti-Flag; hits give high values; z-score (test concentration not listed); actives 0.72% (n = 94,000); in the data active = z-score above about 3.2
* marks the source's active call; other numbers are inactive results; / = no result given. Sampled rows, rich in hits. Any-hit rate of the full collection: about 0.93%.

SMILES	HIV TAR-Tat	CDC25B CDK2 inh
CCOc1cc(/C=C2\SC(=Nc3cccc(Cl)c3C)NC2=O)ccc1O	/	0.82
COc1ccc(C2C3=C(CCCC3=O)Nc3nc(SCC(C)C)nn32)c(OC)c1 (stereo not given)	0.37	-3.98
O=C(O[C@@H]1Cc2c(O)cc(O)cc2O[C@@H]1c1ccc(O)c(O)c1)c1cc(O)c(O)c(O)c1	29.2*	/
Brc1ccc(C(c2c[nH]c3ccccc23)c2c[nH]c3ccccc23)s1	/	16.2*
COc1ccc(NS(=O)(=O)c2ccc3c(c2)NC(=O)CS3)c(OC)c1	1.1	/
COc1ccccc1NC(=O)Cn1cc(S(=O)(=O)N2CCC(C)CC2)c2ccccc2c1=O	/	-3.23
O=S(=O)(c1ccccc1)c1cnc2ccc(Cl)cc2c1N1CCCC1	0.16	-0.64
CCC(C(=O)NCCN(C)C)N1C(=O)CCn2nc(C)cc21 (stereo not given)	0.39	/
CCOC(=O)c1nn(-c2ccc(OC)cc2)c(=O)c2c(NC(=O)C3CCCC3)scc12	/	-1.44
Nc1cc(OC(=O)c2ccc(-c3ccccc3)cc2)nn1S(=O)(=O)c1ccc(F)cc1	-1.96	-0.89
Fc1ccc(-c2cn3ccccc3n2)cc1	1.19	1.23
Cc1ccc(-c2noc(-c3nnn(-c4ccc(F)cc4)c3N)n2)cc1	0.03	/
CC1CC(=O)Nc2cc(S(=O)(=O)NCCN3CCOCC3)ccc2S1 (stereo not given)	1.1	/
Cc1cc(Nc2ccc(N3CCN(S(C)(=O)=O)CC3)cc2)n2nc(-c3ccco3)nc2n1	1.74	2.76
O=C(Nc1ccc2oc(-c3ccc(F)cc3)nc2c1)c1ccc([N+](=O)[O-])o1	2.36	0.59
Cc1noc2ncn(CC(=O)N3CCC(C)CC3)c(=O)c12	1.21	/
O=C(CSc1nc2ncccc2[nH]1)N1CCCC1	0.18	/
NC(=O)c1c(NC(=O)c2cc(-c3ccc4c(c3)OCCO4)on2)sc2c1CCCC2	0.44	-1.69
N#CC1=C2SCN(Cc3ccco3)CN2C(=O)CC1c1cccc(OCc2ccccc2)c1 (stereo not given)	-1.2	3.42*
O=c1c2ccccc2nc2n1CCCN2Cc1ccccc1Cl	1.23	2.64
NCc1cccn1Cc1ccccc1	0.78	0.42
COc1ccc(-c2nc(=S)c3c([nH]2)Oc2ccccc2C3)cc1OC	1.58	0.7
COc1cc(OC)cc(C(=O)Nc2nc3c(s2)CCc2ccccc2-3)c1	/	-2.35
CCC(C)OC(=O)C1=C(C)NC2=C(C(=O)C(C(=O)OC)C(C)C2)C1c1ccc(N(CC)CC)cc1 (stereo not given)	1.9	-1.89
COc1ccc(C2CC(=O)N3CN(C4CCCC4)CSC3=C2C#N)cc1 (stereo not given)	0.43	5.53*
SMILES	HIV TAR-Tat	CDC25B CDK2 inh
O=C1C=C(NCCc2ccccc2)CC(c2ccco2)C1 (stereo not given)	24*	-0.39
CCC(=O)Nc1ccc2c(c1)sc(=O)n2C	1.07	/
COC(=O)CCc1ccc(OCC(O)CNC(C)C)cc1 (stereo not given)	1.48	/
N/C(COc1ccc(Cl)cc1)=N/OC(=O)c1ccsc1	/	-1.97
COc1cc(C2CC(=O)N3CN(C)CSC3=C2C#N)ccc1OCc1ccccc1 (stereo not given)	-1.26	4.08*
CCSc1nc2c(c(=O)[nH]1)C(c1ccc(O)c(O)c1)CC(=O)N2 (stereo not given)	22*	13.7*
COc1cccc2c1Oc1[nH]c(-c3ccc(C(=O)O)cc3)nc(=S)c1C2	33.3*	2.73
CCOc1ccc(C(=O)Nc2ccc3c(c2)C(=O)c2ccccc2C3=O)cc1	/	0.8
CCn1c(N(C)C)nc2c1c(=O)n(C)c(=O)n2C	/	-0.51
CSc1nc2c(c(=O)[nH]1)C(c1ccc(O)c(O)c1)CC(=O)N2 (stereo not given)	17.7*	5.59
COc1ccc(N2CSC3=C(C#N)C(c4c(F)cccc4Cl)CC(=O)N3C2)c(OC)c1 (stereo not given)	1.89	0.86
Cc1cc(C)cc(NC(=O)CSc2nc(-c3ccc(Cl)cc3)nc3cc(=O)[nH]n23)c1	22.9*	/
COc1ccc(-c2nc3c(c(=O)[nH]2)Cc2cc(Br)cc(OC)c2O3)cc1O	1.72	-1.76
OC(COc1cccc2cccnc12)Cn1c2ccccc2c2ccccc21 (stereo not given)	-1.56	-0.9
CCN(Cc1cc(=O)n2oc(C)cc2n1)c1ccccc1	-2.37	/
CCOCCCNc1cc(N2CCN(C3CCCCC3)CC2)c2noc3c2c1C(=O)c1ccccc1-3	1.53	-1.83
COc1cc(/C=N/NC(=S)Nc2ccc(F)cc2)ccc1OC(=O)c1ccc(Cl)c(Cl)c1	/	0.44
COc1cccc(-c2nc3c(c(=O)[nH]2)Cc2cc(Cl)ccc2O3)c1O	4.89*	-0.74
CCC(=O)N1c2ccc(C)cc2C(=C2SC(C(=O)OC)=C(C(=O)OC)S2)C(=S)C1(C)C	1.03	0.15
O=C1c2ccccc2-c2onc3c(N4CCCCC4)cc(NCCN4CCCC4)c1c23	0.1	-0.44
COc1ccc(OC)c(NC(=O)C(C)Sc2nnc(-c3ccoc3C)o2)c1 (stereo not given)	2.08	11.8*
COc1ccc(-c2nc(=S)c3c([nH]2)Oc2ccccc2C3)cc1O	1.34	10.3*
COc1ccc2[nH]c(=O)cc(C(=O)O)c2c1	12.6*	0.85
CCOC(=O)c1nc2ccccc2n(C)c1=O	-1.32	23*
CCCOc1ccc(-c2cccc(NS(=O)(=O)c3ccccc3Cl)c2)nn1	-0.14	/
SMILES	HIV TAR-Tat	CDC25B CDK2 inh
Cc1ccc(S(=O)(=O)c2nnn3c2nc(N2CCOCC2)c2sccc23)cc1	0.2	/
CN1CCc2c(sc(-n3cccc3)c2CNC(=O)Nc2ccccc2Br)C1	-5.44	/
O=C(Nc1cccnc1)c1ccc2cccc(O)c2n1	6.36*	/
COc1ccc2ccccc2c1C1CC(=O)N2CN(c3ccccc3)CSC2=C1C#N (stereo not given)	-1.12	4.82*
CN(C(=O)CSc1nc(N2CCOCC2)c2c(c1C#N)CC(C)(C)OC2)c1ccccc1	-0.7	-1.24
CCn1c[n+](CC(O)COc2ccccc2)c2cc(C)c(C)cc21 (stereo not given)	0.83	16*
COc1ccc(-c2cc(-c3cccnc3)c(C#N)c(N)n2)cc1	3.18*	-0.24
Cc1cc(C)n(-c2cc(NC3CCCc4ccccc43)ncn2)n1 (stereo not given)	0.98	/
N#CC1=C2SCN(Cc3ccccc3)CN2C(=O)CC1c1ccc2c(c1)OCO2 (stereo not given)	0.95	4.01*
Cc1cccc(Cn2cc3c(=O)[nH]nc-3c3cc(F)ccc32)c1	1.6	1.11
CC(C)NC(=O)C1CCN(c2nn3c(=O)c4c(nc3s2)CCCC4)CC1	1.17	/
O=C(O)CSc1cccc2cccc(C(=O)O)c12	1.05	0.74
Cc1ccc2c(c1)-c1cc(C)nn1C(c1cc(C)ccc1O)N2 (stereo not given)	2.17	1.41
CC(=O)Nc1nn2c(-c3ccco3)nnc2s1	1.51	-1.17
CC1=C(C(=O)OCC2CCCO2)C(c2ccccc2C)C2=C(CC(C)(C)CC2=O)N1 (stereo not given)	5.05*	-5.53
CC1CCN(C(=O)Cn2cc(SCC(N)=O)c3ccccc32)CC1	-0.36	/
COc1ccccc1N1CSC2=C(C#N)C(c3ccc(SC)cc3)CC(=O)N2C1 (stereo not given)	-1.41	4.61*
